Experimental findings from PubChem BioAssay (NCATS) are described below.

The structures appear in SMILES notation.

A short description of one experiment: qHTS profiling of the MIPE4 collection as inhibitors of Plasmodium falciparum (DD2) proliferation (Rep 2) (AID 743346). Conditions: P. falciparum Dd2 in erythrocytes, SYBR Green DNA, 72 h; at 9.64 µM (top of the series). The source says:
Plasmodium falciparum is a virulent malarial parasite that kills 1-2 million people worldwide each year. Transmitted by mosquitoes, the sporozoite form of the parasite enters the blood stream to infect hepatocytes, where they become merozoites that infect red blood cells (erythrocytes). Within erythrocytes, merozoites begin a […] cycle of growth and division, after which the parasite is released to infect new red blood cells. Gametocytes, which form within erythrocytes as well, circulate in the bloodstream and are ingested by the mosquito, thereby completing the life cycle. To profile malarial isolates for differential chemical responses and to identify inhibitors of malarial growth, an assay that measures P. falciparum growth and replication within erythrocytes was employed. This assay uses a DNA binding fluorescent dye (SYBR Green) to detect parasite DNA following cell lysis. Because mature erythrocytes lack DNA, only Plasmodium-derived DNA is detected.
The SYBR Green viability assay was adapted from a method described previously (Plouffe et al., 2008). For screening 3 ul culture medium was dispensed into 1536 well black clear bottom plates (Aurora Biotechnologies) using a Multidrop Combi (Thermo Fisher Scientific Inc.), 23 nL compounds in DMSO were added by a pin tool (Kalypsys), and 5 ul of erythrocytes infected with P. falciparum (0.3% parasitemia, 2.5% hematocrit final concentration) were added. The plates were incubated at 37 C in a humidified incubator in 5% CO2 for 72 h, and 2 ul lysis buffer (20 mM Tris HCl, 10 mM EDTA, 0.16% saponin, 1.6% triton X, 10X SYBR Green I supplied as 10,000X […] by Invitrogen) was added to each well. The plates were mixed for 25 sec with gentle shaking and incubated overnight at room temperature in the dark. The following morning, fluorescence intensity at 485(14) nm excitation and 535(25) nm emission wavelengths was measured on an EnVision (Perkin Elmer) plate reader. Plate reads were normalized relative to the control inhibitor (0.29 uM artemisinin) and vehicle (DMSO) wells present on each plate and then corrected by an algorithm using vehicle-only control plates at the beginning and end of the compound plate stack.
Turning to `C[C@H]1C[C@@H]2[C@@H]([C@@H](O)C[C@@]3(C)[C@H]2CC[C@]3(O)C(=O)CO)[C@@]2(C)C=CC(=O)C=C12`, the parasite growth, % of control (lower = inhibition) stood at 62.6%.

Staying with this experiment, now noted: P. falciparum Dd2 in erythrocytes, SYBR Green DNA, 72 h; at 28.5 µM.
In the case of `C[C@H]1C[C@@H]2[C@@H]([C@@H](O)C[C@@]3(C)[C@H]2CC[C@]3(O)C(=O)CO)[C@@]2(C)C=CC(=O)C=C12`, the parasite growth, % of control (lower = inhibition) is 62.7%.

The experiment is the same for the next values; noted with them: P. falciparum Dd2 in erythrocytes, SYBR Green DNA, 72 h; at 28.5 µM unless noted.
As to `Cc1cc(Nc2cc(N3CCN(C)CC3)nc(C=Cc3ccccc3)n2)n[nH]1`, the parasite growth, % of control (lower = inhibition) was found to be 8.07% [at 57.5 µM].
For `CC(=O)SC[C@@H](C)C(=O)N1CCC[C@H]1C(=O)N[C@@H](Cc1ccccc1)C(=O)O`, the parasite growth, % of control (lower = inhibition) was found to be 69.5%.
On the same count and under the same terms, with `CC(C)(O)c1cc2nc(-c3cnc(N)nc3)nc(N3CCOCC3)c2s1` the figure was 10%; with `CNC(=O)CN1CCC(Oc2cc3c(Nc4cccc(Cl)c4F)ncnc3cc2OC)CC1`, 16%; with `COc1cc2c(Oc3ccc4[nH]c(C)cc4c3F)ncnc2cc1OCCCN1CCCC1`, 15.9%.
Same read-out and setting: the figure for `CCc1cc2c(cc1N1CCC(N3CCOCC3)CC1)C(C)(C)c1[nH]c3cc(C#N)ccc3c1C2=O` is 33.7%.
The same measure, in the same setting: the figure for `Nc1ccn([C@@H]2CS[C@H](CO)O2)c(=O)n1` is 146% [at 57.5 µM].
For `Cc1cc(Nc2cc(N3CCN(C)CC3)nc(Sc3ccc(NC(=O)C4CC4)cc3)n2)n[nH]1`, the parasite growth, % of control (lower = inhibition) is 22.4%.
With `CCCCc1nc2cc(C=CC(=O)NO)ccc2n1CCN(CC)CC`, the parasite growth, % of control (lower = inhibition) is 7.61%.
The same measure, in the same setting: with `O=C(O)CCCc1c[nH]c2ccccc12` the figure was 142%.
The same measure, in the same setting: the figure for `CN1CCN(c2ccc3nc(-c4c(N)c5c(F)cccc5[nH]c4=O)[nH]c3c2)CC1` is 7.17%.
In the case of `CC(C)C[C@H](NC(=O)CNC(=O)c1cc(Cl)ccc1Cl)B(O)O`, the parasite growth, % of control (lower = inhibition) came to 7.79%.
Same read-out and setting: with `COc1ccc2c(c1)CC[C@@H](CN(C)CC(=O)O)[C@H]2c1ccccc1` the figure was 28.4%; with `O=C(Nc1nc2cccc(-c3ccc(CN4CCS(=O)(=O)CC4)cc3)n2n1)C1CC1`, 62.8%; with `Cc1[nH]c2ccccc2c1CCNCc1ccc(C=CC(=O)NO)cc1`, 6.72%.
Same read-out and setting: with `Nc1ccc(C(=O)c2cc3c(ccc4ccccc43)[nH]2)cc1` the figure was 118%; with `Cc1coc2c1C(=O)C(=O)c1c-2ccc2c1CCCC2(C)C`, 26.2%; with `CC(=O)Nc1sc2c(c1-c1nc3ccccc3s1)CNC2`, 24%.
Take `COc1cccc2c(NCc3ccccc3)nc(-n3c(N)nc4ccccc43)nc12`: the parasite growth, % of control (lower = inhibition) came out at 11.4%.
The same measure, in the same setting: with `CCOc1cc2ncc(C#N)c(Nc3ccc(F)c(Cl)c3)c2cc1NC(=O)C=CCN(C)C` the figure was 9.55%; with `CNC(=O)c1c(F)cccc1Nc1nc(Nc2cc3c(cc2OC)CCN3C(=O)CN(C)C)nc2[nH]ccc12`, 6.76%.
Take `NC1(Cc2ccc(Cl)cc2)CCN(c2ncnc3[nH]ccc23)CC1`: the parasite growth, % of control (lower = inhibition) is 23.9%.
The same measure, in the same setting: the figure for `O=C(NC1CCNCC1)c1[nH]ncc1NC(=O)c1c(Cl)cccc1Cl` is 22%.
As for `O=C(Nc1cc(C(F)(F)F)cc(C(F)(F)F)c1)c1cc(Cl)ccc1O`, the parasite growth, % of control (lower = inhibition) worked out at 14.1%.
Still for that read-out and setting: with `CCN(CC)CCNC(=O)c1ccc2nc(-c3ccccc3)c(-c3ccc(CN4CCC(n5c(=O)[nH]c6ccccc65)CC4)cc3)nc2c1` the figure was 19.4%; with `CN(C)c1nc(Cc2ccc(NC(=O)c3ccc4ccccc4c3)cc2)nc(Cl)c1CC(=O)O`, 42.6%; with `CN(C1CCc2c(c3ccccc3n2CC(=O)O)C1)S(=O)(=O)c1ccc(F)cc1` (stereo not given), 19%.
Same read-out and setting: the figure for `NC(=O)c1cccc2cn(-c3ccc([C@@H]4CCCNC4)cc3)nc12` is 25.3%; for `CC(NCc1ccc2c(c1)nc(NC(=O)c1ccc(-c3cn[nH]c3)s1)n2CC(C)(C)O)C(C)(C)C` (stereo not given) it is 9.25%; for `Cc1c(CN2CCN(S(C)(=O)=O)CC2)sc2c(N3CCOCC3)nc(-c3cnc(N)nc3)nc12` it is 18.4%.
Take `O=c1[nH]c(=O)n(C2CCCO2)cc1F` (stereo not given): the parasite growth, % of control (lower = inhibition) came out at 110% [at 57.5 µM].
On the same count and under the same terms, the figure for `CC(C)(C)NC(=O)[C@H]1CN(Cc2cccnc2)CCN1C[C@@H](O)C[C@@H](Cc1ccccc1)C(=O)N[C@H]1c2ccccc2C[C@H]1O` is 27.8%; for `Cc1c(NC(=O)OC[C@@H]2COCCN2)cn2ncnc(Nc3ccc4c(cnn4Cc4cccc(F)c4)c3)c12` it is 24.7%; for `Cc1ccc(-c2ncn(-c3ccc(Nc4nccc(-c5cccc(N6CCOCC6)c5)n4)cc3)n2)cn1` it is 11.5%.
On the same count and under the same terms, with `Nc1cccc(-c2cc3c(Oc4cccc(O)c4)ncnc3[nH]2)c1` the figure was 52.9%.
On the same count and under the same terms, the figure for `COc1ccc(-n2nc(C(N)=O)c3c2C(=O)N(c2ccc(N4CCCCC4=O)cc2)CC3)cc1` is 61.9%; for `C=CCn1c(=O)c2cnc(Nc3ccc(N4CCN(C)CC4)cc3)nc2n1-c1cccc(C(C)(C)O)n1` it is 21.2%.
`c1cc(-c2cnn3cc(-c4ccc(OCCN5CCCCC5)cc4)cnc23)ccn1`: the parasite growth, % of control (lower = inhibition) worked out at 10.1%.
